Measurements taken from PubChem BioAssay (NCATS).
Results filed as inconclusive are left out. Values without a mark were called inactive. Activity calls are given as the source filed them. Calls come from the whole dose curve; as a rule, active = well fitted curve in the direction sought with a large enough effect; inconclusive = small, poorly fitted or top-dose-only effect, or another doubt; inactive = no such curve, though single readings can be large; an effect the other way counts as inactive or inconclusive.

Biological target: Rap guanine nucleotide exchange factor 4 (Homo sapiens) (UniProt Q8WZA2)
Sequence (Q8WZA2 whole entry, looked up): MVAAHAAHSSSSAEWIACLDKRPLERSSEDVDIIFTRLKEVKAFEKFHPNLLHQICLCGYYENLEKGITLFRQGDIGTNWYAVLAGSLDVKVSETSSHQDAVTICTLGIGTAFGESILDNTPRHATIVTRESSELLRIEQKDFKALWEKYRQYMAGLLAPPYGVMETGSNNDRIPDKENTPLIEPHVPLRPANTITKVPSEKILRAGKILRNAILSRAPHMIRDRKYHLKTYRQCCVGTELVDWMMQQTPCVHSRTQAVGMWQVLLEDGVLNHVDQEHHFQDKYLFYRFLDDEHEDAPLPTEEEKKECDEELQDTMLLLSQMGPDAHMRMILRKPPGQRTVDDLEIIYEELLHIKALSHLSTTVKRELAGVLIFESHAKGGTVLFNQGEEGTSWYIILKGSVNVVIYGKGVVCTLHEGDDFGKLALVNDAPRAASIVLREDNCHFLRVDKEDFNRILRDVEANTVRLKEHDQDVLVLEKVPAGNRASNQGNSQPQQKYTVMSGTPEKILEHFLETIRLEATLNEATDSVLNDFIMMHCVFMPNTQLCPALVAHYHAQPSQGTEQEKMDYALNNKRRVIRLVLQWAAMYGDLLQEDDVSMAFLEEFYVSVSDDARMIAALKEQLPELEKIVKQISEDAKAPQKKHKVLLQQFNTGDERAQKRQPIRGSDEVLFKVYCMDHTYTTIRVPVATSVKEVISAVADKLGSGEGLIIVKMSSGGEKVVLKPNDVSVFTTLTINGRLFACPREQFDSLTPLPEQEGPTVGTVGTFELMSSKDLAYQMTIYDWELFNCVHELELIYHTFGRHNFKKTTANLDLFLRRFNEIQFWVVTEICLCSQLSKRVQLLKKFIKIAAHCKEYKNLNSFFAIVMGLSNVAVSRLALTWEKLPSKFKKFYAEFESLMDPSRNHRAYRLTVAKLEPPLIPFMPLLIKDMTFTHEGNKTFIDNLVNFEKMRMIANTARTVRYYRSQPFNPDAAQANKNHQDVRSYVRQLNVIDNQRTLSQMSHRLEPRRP
Experiment: Confirmatory qHTS for agonist of cAMP-regulated guanine nucleotide exchange factor 4 (EPAC2) (AID 1645884);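 note: nucleotide exchange releases bodipy-GDP from Rap1 and this lowers its fluorescence; nearly all actives have a fitted effect of over 65% in size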
Settings: EPAC2 GEF activity, Rap1B-BODIPY-GDP fluorescence; series mostly up to 154 µM; activation: at the top concentration
% is set by controls: 0 for no effect and ±100 for the full control effect.

Row | Compound | activation
1 | C[C@@H]1CC=C[C@@H]2[C@H]1C(=O)N(Cc1ccccc1)[C@H]2c1ccccc1Br | -5.95%
2 | CCc1ccc(C(c2ccccc2)c2c(C)[nH]c3ccccc23)s1 (stereo not drawn) | 2.23% [at 83.8 µM, percent relative to cAMP agonist control]
3 | COc1ccc(NC(=O)CN(C)C(=O)c2cc(-c3ccco3)nc3ccccc23)cc1 | -1.46%
4 | COc1ccc(NC(=O)CSc2sc3c(O)cc(=O)[nH]c3c2C#N)c(OC)c1 | 3.92% [at 17.1 µM, percent relative to cAMP agonist control]
5 | C[C@H](c1ccccc1)N1C[C@H](COCc2ccccc2)Oc2cc(N3CC[C@@H](O)C3)ccc2S1(=O)=O | 10.3% [at 17.1 µM, percent relative to cAMP agonist control]
6 | CCOC(=O)c1cc2c(ccn2C)n1CC(=O)N1CCN(c2cccc(C(F)(F)F)c2)CC1 | 0% [at 17.1 µM, percent relative to cAMP agonist control]
7 | O=C(N/N=C/c1ccc(Sc2ccccn2)o1)c1cc2ccccc2cc1O | -5.03%
8 | CC(C)CC(NS(=O)(=O)OCC(Cl)(Cl)Cl)c1ccccc1 (stereo not drawn) | 5.17% [at 17.1 µM, percent relative to cAMP agonist control]

Biological target: Rap guanine nucleotide exchange factor 4 (Homo sapiens) (UniProt Q8WZA2)
Experiment: Confirmatory qHTS for antagonist of cAMP-regulated guanine nucleotide exchange factor 4 (EPAC2) (AID 1645885); note: nearly all actives have a fitted effect of over 25% in size; note: potency is the fitted concentration of half-maximal effect
Settings: EPAC2 Rap1B-BODIPY-GDP exchange fluorescence, biochemical; series mostly up to 12.7 µM; activity change, negative = inhibition: at the top concentration

Row | Compound | activity change, negative = inhibition | outcome | Potency
9 | ON=C(c1ccccc1)c1ccc2c3c(cccc13)CC2 | 52.2% [at 114 µM] |  | 
10 | Nc1ccc2ccc(O)cc2c1 | 5.29% |  | 
11 | Cc1cc(/C=C2\C(=N)N3N=C(c4ccco4)SC3=NC2=O)c(C)n1Cc1ccccc1 |  | inactive | 
12 | Oc1cccc(C=Nc2cccc3ccccc23)c1O | 13.9% [at 114 µM] |  | 
13 | COc1ccc(Cl)cc1NC(=O)CN(C)C(=O)c1cc(-c2ccncc2)nc2ccccc12 | -19.6% [at 114 µM] |  | 
14 | S=c1[nH]nc(-c2cc(-c3ccccc3)n[nH]2)n1/N=C/c1cccc(Cl)c1 | 46.9% [at 114 µM] |  | 
15 | COc1cc2c(cc1OC)C(c1cccs1)N(C(=O)C(C)C)CC2 (stereo not drawn) | 9.15% [at 114 µM] |  | 
16 | O=C1CSC(c2cccc(Cl)c2Cl)N1c1ccccn1 (stereo not drawn) | -4.72% |  | 
17 | Cc1ccc(C)c(OC(C)C(=O)Nc2ccc(S(=O)(=O)Nc3nccs3)cc2)c1 (stereo not drawn) |  |  | 33.8 µM (active)
18 | Cc1ccc(C(=O)c2cn(Cc3cccc(C)c3)c3nc(C)ccc3c2=O)cc1 | -26.4% |  | 
19 | COCCCNC(=O)C[C@@H]1C[C@@]2(C(=O)OC)CCCCC=C2N(Cc2cccc3ccccc23)C1=O | -9.92% |  | 
20 | COc1cc2c(cc1OC)C(COc1cc(C)cc(C)c1)N(C(C)=O)CC2 (stereo not drawn) | -26.3% |  | 
21 | O=C(COC(=O)C1(c2ccc(Cl)cc2)CCCC1)NCc1ccco1 |  |  | 75.7 µM (active)
22 | CC(C)Cc1ccc(CN2C(C(C)C)C(=O)N(Cc3cn(CCC4OCCO4)nn3)CCS2(=O)=O)cc1 (stereo not drawn) | -7.68% |  | 
23 | O=C1/C(=C/c2cccs2)COc2ccccc21 | -3.54% |  | 
24 | Cn1c(SCC(=O)c2cc(Cl)c(Cl)s2)nnc1-c1ccco1 | -0.99% [at 114 µM] |  | 
25 | Oc1ccc(-c2nc(-c3ccc(O)c(O)c3)cs2)cc1 | 8.9% [at 114 µM] |  | 
26 | N#C/C(=C/C1=C(N2CCOCC2)C(=C/c2cccc([N+](=O)[O-])c2)/CC1)C(=O)Nc1ccccc1F | -10.2% |  | 
27 | CCN(CCCNC(=O)c1cc2cc3ccc(OC)cc3nc2s1)c1cccc(C)c1 | 0.252% |  | 
28 | O=C(Nc1cccc(F)c1)c1ccc(-c2cccnc2)c2ccoc12 | -1.99% [at 114 µM] |  | 

Row | Compound | activity change, negative = inhibition | outcome | Potency
29 | CC1=NN(c2ccc(C)c(C)c2)C(=O)C1C(c1cccc(O)c1)C1C(=O)N(c2ccc(C)c(C)c2)N=C1C (stereo not drawn) | 0.159% |  | 
30 | O=c1[nH]cc(N=Cc2cc(Cl)cc(Cl)c2O)c(=O)[nH]1 | 5.87% [at 114 µM] |  | 
31 | O=S(=O)(Nc1nc2ccc(Cl)cc2s1)c1cccs1 | -14.6% |  | 
32 | COc1ccc(CC(=O)NCc2ccc3c(c2)CCN3C(=O)c2ccc(Cl)cc2)cc1OC | 1.54% |  | 
33 | Cc1ccc(Nc2c(-c3ccccn3)nc3cccc(C)n23)cc1 | -9.56% [at 114 µM] |  | 
34 | COc1ccc(NC(=O)CN2CCN(c3c(C)cc(C)cc3C)CC2)cc1 | -7.96% |  | 
35 | CC(C)c1ccc(/C=C/C(=O)Nc2ccc(CN3CCOCC3)cc2)cc1 |  |  | 95.3 µM (active)
36 | O=C(OCC1OC(n2ncc(=O)[nH]c2=O)C(OC(=O)c2ccccc2)C1OC(=O)c1ccccc1)c1ccccc1 (stereo not drawn) | -20.7% |  | 
37 | CCN(C(=O)Cn1c(C(=O)OC)cc2sccc21)c1cccc(C)c1 | -12.9% |  | 
38 | Cc1ccc(/C=C(\C#N)C(=O)Nc2cccc3ncccc23)o1 | 23.7% [at 114 µM] |  | 
39 | O=c1cc(-c2ccccc2)[nH]n1-c1nc2ccccc2s1 | 1.23% |  | 
40 | CCc1ccc2c(c1)NC(=O)C2(C)Cc1ccc(Cl)s1 (stereo not drawn) | -39.3% |  | 
41 | C[C@@H]1CC=C[C@@H]2[C@H]1C(=O)N(Cc1ccccc1)[C@H]2c1ccccc1Br | 38.8% [at 114 µM] |  | 
42 | CCc1ccc(C(c2ccccc2)c2c(C)[nH]c3ccccc23)s1 (stereo not drawn) | -4.42% |  | 
43 | COc1ccc(NC(=O)CN(C)C(=O)c2cc(-c3ccco3)nc3ccccc23)cc1 |  | inactive; activator; fitted 8.4921 uM | 
44 | COc1ccc(NC(=O)CSc2sc3c(O)cc(=O)[nH]c3c2C#N)c(OC)c1 | 1.44% |  | 
45 | C[C@H](c1ccccc1)N1C[C@H](COCc2ccccc2)Oc2cc(N3CC[C@@H](O)C3)ccc2S1(=O)=O | -9.74% |  | 
46 | CCOC(=O)c1cc2c(ccn2C)n1CC(=O)N1CCN(c2cccc(C(F)(F)F)c2)CC1 | 20.3% |  | 
47 | O=C(N/N=C/c1ccc(Sc2ccccn2)o1)c1cc2ccccc2cc1O | 71.1% [at 114 µM] |  | 
48 | CC(C)CC(NS(=O)(=O)OCC(Cl)(Cl)Cl)c1ccccc1 (stereo not drawn) | -20% |  | 
